Bioassay records: PubChem, National Center for Advancing Translational Sciences (NCATS)
An excerpt weighted towards active compounds, which were near 6.1% of everything screened.
Gal4-VP16 FLuc = Gal4-VP16 reporter inhibition counter-screen | Drosophila S2 Gal4-VP16 UAS-luciferase, luminescence, 20 h | Potency, µM (series often up to 53.6 µM), without a hit: at the top dose activity, negative = inhibition, usual class: inhibitors | actives 3.5% (n = 310,000);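 further: Gal4-VP16 expression switched on by copper sulfate through the metallothionein promoter; on the % scale 0 is the no-effect control and ±100 the full control effect; nearly all actives have a fitted effect of over 50% in size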
S2 tox = viability counter-screen for ATXN expression inhibitors. actives 0.49% (n = 400,000). AID 651635. S2 cells (HEK-293 line with an ATXN2-luciferase reporter) viability, CellTiter-Fluor protease fluorescence, 24 h. Potency, µM (highest dose often 56.7 µM), most hits filed as cytotoxic; further: nearly all actives have a fitted effect of over 40% in size
HepG2 tox = counter-screen for TGF-b inhibitors: cytotoxicity in HepG2 cells; AID 588856; actives 0.76% (n = 410,000); HepG2 CAGA-GFP viability, ATP luminescence, 18 h; Potency, µM (titrated, usually from 46.1 µM), for inactives: at the top dose activity change, negative = cytotoxicity, actives largely listed as cytotoxic
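HepG2 CAGA-GFP cells (1000/well, DMEM with 1% FBS) received compound, then TGF-beta at 500 pg/mL final, and were incubated 18 hours at 37 degrees C. Viability was read by CellTiter-Glo luminescence. Media-only wells were set as complete cell-killing and DMSO as no toxicity.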
ATXN2 expr inh = ATXN2 expression inhibition | HEK-293 ATXN2-luciferase reporter, luminescence, 24 h | Potency, µM (series often up to 57 µM), inactives show at the highest dose activity change, negative = inhibition, actives largely listed as inhibitors | actives 0.72% (n = 360,000) | AID 1745845; further: on the % scale 0 is the no-effect control and ±100 the full control effect; nearly all actives have a fitted effect of over 55% in size
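ATXN2-luciferase reporter cells (luciferase flanked by upstream and downstream ATXN2 gene portions) were treated 24 h at 37 °C with compounds at up to 57 uM. SteadyGlo luminescence gave expression; GF-AFC fluorescence gave viability.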
RORg inh = inhibitors of mouse ROR gamma transcriptional activity; actives 5.4% (n = 310,000); Drosophila S2 Gal4-RORgamma UAS-luciferase reporter, 20 h; Potency, µM (titrated, usually from 53.6 µM), without a hit: at the top dose activity change, negative = inhibition, usual class: inhibitors; AID 2551; further: on the % scale 0 is the no-effect control and ±100 the full control effect; nearly all actives have a fitted effect of over 60% in size
Target sequence (P51450 whole entry, looked up, the tested form may be a part): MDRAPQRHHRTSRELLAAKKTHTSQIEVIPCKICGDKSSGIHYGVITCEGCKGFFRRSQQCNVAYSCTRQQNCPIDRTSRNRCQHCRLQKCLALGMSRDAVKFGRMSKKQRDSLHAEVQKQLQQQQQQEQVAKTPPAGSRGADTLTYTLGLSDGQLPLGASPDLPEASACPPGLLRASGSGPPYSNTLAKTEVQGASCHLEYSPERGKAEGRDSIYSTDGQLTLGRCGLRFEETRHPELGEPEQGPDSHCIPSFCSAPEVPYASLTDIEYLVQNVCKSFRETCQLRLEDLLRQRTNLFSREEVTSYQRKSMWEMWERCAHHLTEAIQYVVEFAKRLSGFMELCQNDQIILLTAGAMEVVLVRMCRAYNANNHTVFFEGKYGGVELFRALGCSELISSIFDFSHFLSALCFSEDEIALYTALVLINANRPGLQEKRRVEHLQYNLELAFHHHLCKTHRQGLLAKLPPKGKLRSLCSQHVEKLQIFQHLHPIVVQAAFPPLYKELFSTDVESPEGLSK
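Drosophila S2 cells stably expressing Gal4-DBD/mouse RORγ fusion under metallothionein promoter plus UAS-luciferase; compound 1 h, then 700 uM CuSO4 induction for 20 h at ambient temperature; inhibition read as reduced luminescence.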
TGFb inhibitor = blocks TGF-b signaling; HepG2 CAGA-GFP TGF-b/SMAD3 reporter, GFP fluorescence, 18 h; TGF-beta stimulated, 500 pg/mL final; Potency, µM (top dose mostly 46.1 µM), for inactives: at the top dose activity, negative = inhibition, hits mostly inhibitors; actives 1.2% (n = 410,000); further: on the % scale 0 is the no-effect control and ±100 the full control effect; nearly all actives have a fitted effect of over 65% in size
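HEPG2 CAGA-GFP, 1000 cells/well; 2 h settle, 37 C; cpd via pin tool; TGF-b 500 pg/mL final; 18 h, 37 C; GFP imaging ex488/em500-530; %Activity normalised to -TGF-b and +DMSO controls; CRC fit, curve class.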
An asterisk follows results filed as active. The call rests on the fitted dose curve; in most records, active means well fitted curve in the direction sought with a large enough effect; inconclusive means small, poorly fitted or top-dose-only effect, or another doubt; inactive means no such curve, though single readings can be large; an effect the other way counts as inactive or inconclusive. Potency means the concentration at half of the fitted maximal effect.

For COc1cccc(-c2coc3cc4oc(=O)c(CCC(=O)O)c(C)c4cc23)c1 the results were Gal4-VP16 FLuc 12.6µM*, S2 tox inconclusive, HepG2 tox -6.5%, ATXN2 expr inh -31.8%, RORg inh -8.6% and TGFb inhibitor 0.5%.
For CC(=O)OC1CCC23CC1(C)CCC2C(C)(C)CC3OC(C)=O (stereo not given) the results were Gal4-VP16 FLuc -10.1% and RORg inh -24.2%.
`CCCn1c(NC(=O)c2cccc(C)c2C)nc2ccccc21` gave Gal4-VP16 FLuc 2.24µM*, S2 tox inconclusive, HepG2 tox -54.4%, ATXN2 expr inh -24.3%, RORg inh 2µM* and TGFb inhibitor inconclusive.
Screening COc1ccccc1Nc1c2c(nc3ccc(NC(=O)/C=C/c4cccc(OC)c4OC)cc13)CCCC2 returned HepG2 tox -74.9% and TGFb inhibitor inconclusive.
COCCNc1nc(C)nc2c1nc(-c1ccccc1)n2C1CCN(Cc2ccccc2)C1 (stereo not given) was read as Gal4-VP16 FLuc 9.8% and RORg inh -9.5%.
CC(C)N(C(=O)[C@H]1CC(CC(=O)NCc2cccc(C(F)(F)F)c2)C(=O)N2CCc3c([nH]c4ccccc34)[C@]12C)C(C)C (stereo not given in full) was read as HepG2 tox -91.9%, ATXN2 expr inh inconclusive and TGFb inhibitor 12.6µM*.
For Cc1ccc(C)c(N2CCN(C(=O)c3cc(S(=O)(=O)N4CCCCCC4)cn3C)CC2)c1 the results were S2 tox inconclusive, HepG2 tox -2.5%, ATXN2 expr inh inconclusive and TGFb inhibitor inconclusive.
COc1ccccc1/C=C/c1onc(C)c1S(=O)(=O)N1CCC(C(=O)N2CCC(C)CC2)CC1 was read as HepG2 tox 4.3% and TGFb inhibitor inconclusive.
For CSc1ccc(C2C(C#N)=C(N)Oc3cc4c(cc32)OCO4)cc1 (stereo not given) the results were Gal4-VP16 FLuc 5.3%, S2 tox inactive, HepG2 tox -38.6%, ATXN2 expr inh -37.2%, RORg inh -15.6% and TGFb inhibitor 12.6µM*.
Cc1ncc(CO)c(/C=N/NC(=O)c2ccc(O)cc2)c1O was read as Gal4-VP16 FLuc inconclusive, S2 tox inactive, HepG2 tox -10.8%, ATXN2 expr inh -4.4%, RORg inh 10µM* and TGFb inhibitor -0.7%.
Screening COc1ccc(-c2nnc(Nc3ccc(OCC(N)=O)cc3)c3ccccc23)cc1 returned S2 tox inactive, HepG2 tox -21.0%, ATXN2 expr inh -12.1% and TGFb inhibitor -10.9%.
`CC1CC=CC2C1C(=O)N(Cc1ccccc1)C2c1ccc(-c2cc3ccccc3s2)cc1F` (stereo not given) gave Gal4-VP16 FLuc inconclusive, HepG2 tox -1.0%, RORg inh 15.3% and TGFb inhibitor 1.5%.
`CCOC(=O)c1cnc(SC2CC(=O)N(c3cccc(OC)c3)C2=O)nc1N` (stereo not given) gave Gal4-VP16 FLuc inconclusive, S2 tox inactive, HepG2 tox -0.9%, ATXN2 expr inh -0.3%, RORg inh -13.7% and TGFb inhibitor -5.1%.
Screening Cc1ccc(S(=O)(=O)N2C[C@H]3n4c(=O)ccc(=O)n4C[C@H](OC(=O)NCc4ccccc4)[C@@]3(O)C2)cc1 returned S2 tox inconclusive, HepG2 tox 6.2%, ATXN2 expr inh 0.0% and TGFb inhibitor -6.9%.
`O=C(O)COc1ccc(Br)cc1/C=N\Nc1ccccn1` gave Gal4-VP16 FLuc -21.5%, S2 tox inactive, HepG2 tox -0.9%, ATXN2 expr inh -14.2%, RORg inh 2.24µM* and TGFb inhibitor -0.9%.
Screening Cc1cc(Nc2cccc(C(F)(F)F)c2)nc2ccc(NC(=O)c3cccc(Cl)c3)cc12 returned S2 tox inactive, HepG2 tox 12.6µM*, ATXN2 expr inh inconclusive and TGFb inhibitor inconclusive.
For C[C@@H](C(=O)NCc1ccc(S(C)(=O)=O)cc1)[C@H]1C[C@]1(C)[C@H](NC(=O)OCc1ccccc1)c1ccccc1 the results were Gal4-VP16 FLuc -7.6%, S2 tox inactive, HepG2 tox -19.4%, ATXN2 expr inh -13.8%, RORg inh 8.91µM* and TGFb inhibitor -11.8%.
